# An excerpt weighted towards active compounds, which were near 13% of everything screened.
# Cycloheximide cs = Cycloheximide Counterscreen for Small Molecule Inhibitors of Shiga Toxin | hit rate 12% among 300,000 | max response, % | AID 2314, 2010 | cell reporter, cycloheximide protein synthesis inhibition counterscreen; in the data active means max response mostly above about 13%, no sharp cut-off; inactive means mostly below about 14%; further: read at 38.3 µM for the half of the compounds with a filed dose; 0% is about no effect
# MARV entry inh = qHTS for inhibitors of binding or entry into cells for Marburg Virus. Marburg virus pseudotyped entry inhibition, cell reporter. Potency, µM (doses to about 37.8 µM), for the others: at the highest dose activity change, negative = inhibition, actives largely listed as inhibitors. hit rate 1.8% among 300,000. AID 540276, 2011; calls by dose curve; tested in HEK293 cells; further: potency means the concentration at half of the fitted maximal effect; on the % scale 0 is the no-effect control and ±100 the full control effect
# HCV inhibitor = qHTS Assay for Inhibitors of Hepatitis C Virus (HCV). Potency, µM (top dose mostly 41.8 µM), inactives show at the highest dose activity change, negative = inhibition, hits mostly inhibitors. hit rate 3.4% among 340,000. Huh7.5.1 HCVcc-Cre infection, luciferase reporter, 44 h; active means well fitted inhibition curve with a large enough effect; inconclusive means small, poorly fitted or top-dose-only effect, or another doubt; inactive means no such curve, though single readings can be large or run the other way; further: potency means the concentration at half of the fitted maximal effect; on the % scale 0 is the no-effect control and ±100 the full control effect
#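 After 44 h co-culture of compound, cells and HCVcc-Cre (~0.5 moi), substrate is added for 15 min at room temperature and luciferase measured over 15 sec. Cells were seeded at 1,000/well and pre-cultured 4 h.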
# Shiga inhibitor = A qHTS for Small Molecule Inhibitors of Shiga Toxin; Vero cells, Shiga toxin protein synthesis inhibition reporter; AID 2315, 2010; hit rate 9.2% among 290,000; inhibition, % at 38.7 µM; in the data active means inhibition mostly above about 28%, no sharp cut-off; inactive means mostly below about 43%; further: 0% is about no effect
# FMDV inh = High Throughput Screening for Foot and Mouth Disease Virus Antivirals; FMDV antiviral cell-based qHTS; Potency, µM (titrated, usually from 57.9 µM), for inactives: at the highest dose activity change, negative = inhibition, actives largely listed as inhibitors; hit rate 1.2% among 410,000; calls by dose curve; tested in HEK293T cells; further: read-out not given here; potency means the concentration at half of the fitted maximal effect; on the % scale 0 is the no-effect control and ±100 the full control effect; nearly all actives have a fitted effect of over 45% in size
# LASV entry inh = qHTS for Inhibitors of binding or entry into cells for Lassa Virus; Lassa virus pseudotype entry inhibition, cell reporter; Potency, µM (highest dose often 37.9 µM), for inactives: at the top dose activity change, negative = inhibition, actives largely listed as inhibitors; hit rate 1.2% among 300,000; AID 540256, 2011; calls by dose curve; tested in HEK293 cells; further: potency means the concentration at half of the fitted maximal effect; on the % scale 0 is the no-effect control and ±100 the full control effect; nearly all actives have a fitted effect of over 50% in size
# Numbers without * were called inactive; u = inconclusive; x = no result given; ! = repeats disagree; [ ] = another dose, or the depositor's remark.
SMILES,Cycloheximide cs,MARV entry inh,HCV inhibitor,Shiga inhibitor,FMDV inh,LASV entry inh
CCOC(=O)N1CCN(C(=O)c2ccc3c(c2)N(C)C(=O)/C(=C\c2ccc(OCC)c(OC)c2)S3)CC1,13,11µM*,10µM*,10,35µM*,5µM*
COc1ccc(-c2nc(N)nc(N)n2)c(O)c1,x,x,-13%,x,0%,x
Cc1cc(NC(=O)c2cnc3c(-c4ccccc4)c(C)nn3c2C)ccc1Br,x,x,x,x,-11%,-7%[46.1 µM]
CCN(CCn1cccn1)Cc1c(C(=O)N2CCCCCCC2)nc2ccc(Cl)cn12,5,x,3%,-23,-14%,x
O=C(Nc1nccc(-c2cccs2)n1)c1ccccc1Cl,32*,20%,1%,53*,28%,u
COc1ccc2nc(N(CCN(C)C)C(=O)c3ccc4ncsc4c3)sc2c1,x,x,x,x,30%,x
CCn1c(COc2cccc3cccnc23)nnc1SCC(=O)O,-5,x,21%,-15,-6%,x
Cc1cc(C)nc(N/N=C/c2ccccc2Cl)n1,59*,x,-2%,94*,45%,x
Cc1ccccc1OCCNC(=O)c1ccco1,36*,13%[46.1 µM],2%,97*,12%,16%
Nc1ccn([C@@H]2O[C@H](CNC(=O)[C@H]3CCC(=O)N3)[C@@H](O)[C@H]2O)c(=O)n1,x,x,x,x,-3%,x
C=CCNC(=S)NCC=C,2,x,17%,-3,-23%,x
O=C(Cc1ccc(S(=O)(=O)N2CCOCC2)s1)N1CCN(c2cccc(C(F)(F)F)c2)CC1,-1,x,13µM*,-6,-27%,x
Cc1ccc(CNc2nc(NC(C)C)nc3ccsc23)c(C)c1,x,x,x,x,-29%,x
COc1ccc(CN=C(C#N)C2=C(O)c3ccccc3C2=O)cc1,12,x,-7%,14,17%,x
O=[N+]([O-])c1ccc(S(=O)(=O)Nc2nc(-c3ccccc3)cs2)cc1,-1,x,13%,-6,-7%,x
CCc1c(C)nc2c(C#N)c[nH]n2c1=O,-4,-27%,19%,-9,3%,2%
Cc1nc(C)c(-c2ccc(SCC(=O)Nc3ccc(Br)cc3)nn2)s1,x,x,x,x,-17%,u
COc1ccc(CNC(=O)CN(Cc2ccccc2OC)C(=O)c2csnn2)cc1,-5,10%[46.1 µM],1%,-3,-10%,-13%
O=C(Nc1ccccc1C(F)(F)F)c1ccc2oc(=O)c(S(=O)(=O)c3ccc(F)cc3)cc2c1,x,2%[46.1 µM],x,x,28µM*,-12%[46.1 µM]
CCCc1cc(C(=O)Nc2ccc(C(C)=O)cc2)no1,42*,x,7%,82*,35%,x
CC(NC(=O)c1ccc2ccccc2n1)c1ccccc1 (stereo not drawn),-2,-9%[46.1 µM],-9%,-11,-1%,u
Cc1cccc(NNC(=O)C(=O)NNc2cccc(C)c2)c1,14,x,-1%,24,-11%,x
CCOC(=O)c1c(-c2ccc(OC)c(OC)c2)csc1NC(=O)c1ccccc1F,x,17%[46.1 µM],x,x,0%,-6%[46.1 µM]
COc1ccc(/C=C/C(=O)c2ccc(Cl)s2)cc1O,24*,14%,-5%,60,-6%,2%
O=C(CSC1=NNC(c2ccccn2)S1)Nc1ccc(C(F)(F)F)cc1 (stereo not drawn),23*,u,-2%,38*,-15%,u
SMILES,Cycloheximide cs,MARV entry inh,HCV inhibitor,Shiga inhibitor,FMDV inh,LASV entry inh
Cc1ccc(/C=N/NC(=O)c2nnn(-c3nonc3N)c2CN(C)C2CCCCC2)cc1,-3,x,1%,18,-11%,x
CCOc1ccc(CCNC(=O)COC(=O)/C=C/c2ccc(OC(F)F)c(OC)c2)cc1OCC,x,-3%[46.1 µM],-15%,x,-6%,-17%
O=S1(=O)C=C(Sc2nc3cc(Cl)ccc3o2)c2ccccc21,18*,7.9µM*,7.9µM*,40,28µM*,u
CC(=O)NC(c1ccc(Cl)cc1)c1ccc2cccnc2c1O (stereo not drawn),x,x,4.5µM*,x,-8%,x
C/C(=N\NC(=O)c1ccccc1C)c1ccc(NC(=O)c2cccs2)cc1,46*,-25%,u,114*,-13%,-14%
CCCCOc1ccc(CN(C)c2ncnc(N)n2)cc1,15*,-10%,-17%,33*,19%,24%[14.3 µM]
O=C(CNC(=S)NC(=O)c1ccccc1)c1ccccc1,23*,u,-11%,44*,-11%,10%
Cc1c(C(=O)Nc2ccc(F)cc2)oc2ccc(S(=O)(=O)N3CCC4(CC3)OCCO4)cc12,-1,5.8µM*,4.5µM*,24,22µM*,u
CC1(C)C2CCC(C2)C1(C)NC(=O)CNCc1cccs1 (stereo not drawn),6,x,10%,3,-19%,x
CC(=O)NC(C)C(=O)OCc1ccc(Cl)cc1Cl (stereo not drawn),5,5%,3%,22,1%,5%
Cc1nnc(SCc2cccc(Oc3ccccc3)c2)n1N,21*,u,6%,5,23%,8%
Cc1cc(C)c(C)c(S(=O)(=O)N[C@@H](C)C(=O)OCC(=O)NC2CCCC(C)C2C)c1C (stereo partly drawn),x,7%,14%,x,-5%,0%
O=C(OCCN1CCOCC1)c1ccc(Cl)cc1Cl,39*,x,17%,48*,46%,x
CCOC(=O)C1=C(C)C(c2cccc(Oc3ccccc3)c2)NC(=S)N1 (stereo not drawn),1,u,u,6,28µM*,8.9µM*
N/C(Cc1ccc([N+](=O)[O-])cc1)=N\OC(=O)c1ccccc1Br,-2,u,u,18,u,u
Cc1ccc(CNC(=O)CCC2CCCN(Cc3cccc4ncccc34)C2)o1 (stereo not drawn),11*,-27%[46.1 µM],-9%,24,-2%,u
O=C(/C=C/c1ccc(Cl)cc1Cl)n1cccn1,9,-29%,u,-3,7%,u
COc1ccccc1CNc1cc(C)ccc1C,-4,12%,-6%,-7,x,1%
Nc1n[nH]c(N)c1N=Nc1cccc(F)c1,16,12%,-18%,34*,0%,1%
CCN1CCN(c2cc(C)c3cc(NC(=O)c4cncc(Br)c4)ccc3n2)CC1,-7,u,5.6µM*,-22,-25%,-25%
O=C(O)c1coc2ccccc12,-1,-13%,8%,-7,-20%,6%
CCN1c2ccccc2NC2N=C(OC)C(c3ccccc3)C21 (stereo not drawn),18*,23µM*,2%,5,-12%,-34%[14.3 µM]
COc1ccc(-n2nc(C(=O)NCC(=O)N3CCC4(CC3)OCCO4)c3ccccc3c2=O)cc1,10,u,-13%,25,11%,x
COc1ccc(OC)c(NC(=O)Nc2ccc3c(c2)OCO3)c1,15*,x,-21%,56*,13%,x
O=C(Cn1cnc2ccccc21)N1CCc2ccccc21,-1,x,8%,12,-2%,x
O=C(Nc1ccc(N2CCN(C(=O)c3cccs3)CC2)cc1)c1ccccc1F,7,u,-21%,27,-5%,u
